PLC-beta3 inh: human PLC-beta3 inhibitors, primary screen, biochemical, fluorescence | 1-phosphatidylinositol 4,5-bisphosphate phosphodiesterase beta-3 (Homo sapiens), Q01970 | Purified PLC-beta3, fluorogenic substrate | inhibition, % at 12.2 µM | 0.18% of 370,000 active; in the data active = inhibition above about 11%
PLC-gamma1 inh: PLC-gamma1 enzyme inhibitors, primary screen, biochemical, fluorescence, purified enzyme. 1-phosphatidylinositol 4,5-bisphosphate phosphodiesterase gamma-1 (Homo sapiens), P19174. fluorogenic substrate. inhibition, % at 12.2 µM. 0.84% of 370,000 active; in the data active = inhibition above about 9.5%
UHRF1 binding: UHRF1 methylated DNA binding inhibitors, primary screen, counter-screen for MBD2 inhibitor project, biochemical, TR-FRET, human UHRF1, single concentration; E3 ubiquitin-protein ligase UHRF1 (Homo sapiens), Q96T88; UHRF1 binding to methylated oligo; inhibition, % at 4.4 µM; 0.75% of 370,000 active;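 note: UHRF1 SRA domain binding a hemimethylated CpG hairpin DNA probe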
MBD2 DNA inh: inhibitors of MBD2 binding to methylated DNA, primary screen, biochemical, TR-FRET, DNA-binding domain, human. inhibition, % at 4.4 µM. MBD2 binding to methylated oligonucleotide. 0.31% of 370,000 active; in the data active = inhibition above about 13%
LEDGF integ inh: blockers of LEDGF/p75-dependent integrase strand transfer – biochemical, TR-FRET, high throughput, primary screen; HIV-1 integrase (with human LEDGF/p75); TR-FRET IN-LEDGF/p75 DNA integration, Eu/Cy5; inhibition, % at 3.7 µM; 0.64% of 370,000 active;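 active = inhibition above the screen-wide mean plus 3 SD, cut at about 13% in these data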;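 note: signal is the Cy5 over europium emission ratio at 671 and 618 nm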
UHRF1 ctr MBD2: UHRF1 methylated DNA binding inhibitors, counter-screen for MBD2 inhibitor project, biochemical, TR-FRET, human UHRF1 | AID 720530, 2013 | 25% of 1,000 active | shares compounds with MBD2 DNA inh | UHRF1 binding to methylated oligonucleotide | inhibition, % at 4.4 µM;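 note: UHRF1 SRA domain binding a labeled hemimethylated CpG hairpin DNA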
MBD2 DBD conf: inhibitors of MBD2 binding to methylated DNA, confirmation, biochemical, TR-FRET, DNA-binding domain, human; shares compounds with MBD2 DNA inh; TR-FRET MBD2-DBD binding to methylated oligonucleotide; inhibition, % at 4.4 µM; 26% of 1,000 active; AID 720531, 2013; in the data active = inhibition above about 14%
Each line names hits and unclear results; the compound was inactive in the other large screens (follow-up assays come after a bar, where shown). A selection: hits, their analogues and other compounds. The true share with any hit is near 2.3%. Cut-off read from the data, not from the text of the source, unless noted: active = inhibition above about 21%; inactive = the rest.

COc1cc2nc(NCCCN3CCN(C)CC3)n3nc(-c4ccccc4)nc3c2cc1OC	UHRF1 binding 49.5, MBD2 DNA inh 47.8 | UHRF1 ctr MBD2 41.0 | MBD2 DBD conf 42.5
Cc1ccc(-c2nn(-c3ccccc3)cc2CO)cc1	none
CC[N+](CC)(CC)CCCCOc1ccc2c(c1)C(=O)c1cc(OCCCC[N+](CC)(CC)CC)ccc1-2	UHRF1 binding 30.6, MBD2 DNA inh 21.3 | UHRF1 ctr MBD2 49.4 | MBD2 DBD conf 31.9
CCN(CC)C(=O)C1=C(C)N(CCCN2CCCC2=O)C(=O)C(CC(=O)NCCc2ccccn2)C1 (configuration not stated)	none
Cc1ccc(S(=O)(=O)N2CCOCC2)cc1NC(=O)Cn1c(=O)ccn(Cc2ccccc2)c1=O	MBD2 DNA inh 14.4 | UHRF1 ctr MBD2 inactive | MBD2 DBD conf inactive
O=S(=O)(c1ccccc1F)N1CCC(c2nc3ccccc3o2)CC1	none
CC(C)=CCC[C@@]1(C(=O)O)[C@H]2CC=C(CO)[C@@H]1CC/C(C)=C/CC/C(C)=C/C2	none
COC(=O)[C@H]1C[C@@]2(N3CCCCC3)c3ccccc3N[C@H]2N1S(=O)(=O)c1ccc([N+](=O)[O-])cc1	none
CCOc1ccc2c(c1)C(NC(C)=O)C(=O)N2CCN1CCOCC1 (configuration not stated)	none
CN(C)CCNC(=O)c1cccc2nc3cccc(F)c3nc12	UHRF1 binding 23, MBD2 DNA inh 35 | UHRF1 ctr MBD2 35 | MBD2 DBD conf 37
COc1ccc(NS(=O)(=O)c2cccc(C(=O)NNC(=O)CNC(=O)c3ccccc3)c2)cc1	none
CN(Cc1cn(Cc2ccccc2)nn1)S(=O)(=O)c1ccccc1Br	none
c1ccc2c(c1)c1c(c3ccccc32)CN2CCCC2C1 (configuration not stated)	UHRF1 binding 26, MBD2 DNA inh 36 | UHRF1 ctr MBD2 34 | MBD2 DBD conf 49
CN(Cc1ccccc1)C(=O)COC(=O)/C=C/c1ccco1	none
Cc1cccc(N2CC(C(=O)Nc3cccc(S(=O)(=O)N4CCCCC4)c3)CC2=O)c1C (configuration not stated)	MBD2 DNA inh 80.6 | UHRF1 ctr MBD2 inactive | MBD2 DBD conf inactive
CCCSc1nc(C)c(-c2csc(C(C#N)=C3CCCC3)n2)cc1C#N	MBD2 DNA inh 16 | UHRF1 ctr MBD2 inactive | MBD2 DBD conf inactive
COC(=O)[C@]12C[C@H](CC(=O)NCCC(C)C)C(=O)N(Cc3ccc4c(c3)OCO4)C1=C[C@H](C(C)C)O[C@@H]2C1CC1	none
COc1ccc(/C=C2/SC(=S)N(n3c(C)ccc3C)C2=O)cc1	UHRF1 binding 21.8, MBD2 DNA inh 13.5 | UHRF1 ctr MBD2 inactive | MBD2 DBD conf inactive
O=C(CCS(=O)(=O)c1ccccc1)N(CCCN1CCOCC1)c1nc2ccccc2s1	none
CCCN(C(=O)c1cc2c(s1)CCC2)c1c(N)n(Cc2ccccc2)c(=O)[nH]c1=O	MBD2 DNA inh 13 | UHRF1 ctr MBD2 inactive | MBD2 DBD conf 18
CS(=O)(=O)OC12CCCN(C1)/C(=C/c1ccc(Cl)cc1)C2 (configuration not stated)	none
COC(=O)c1ccc(OCC(=O)c2ccccc2)cc1	UHRF1 binding 21, MBD2 DNA inh 16 | UHRF1 ctr MBD2 inactive | MBD2 DBD conf inactive
Oc1ccc(N2CCN(Cc3c(-c4ccccc4)nc4ccccn34)CC2)cc1	MBD2 DNA inh 80 | UHRF1 ctr MBD2 inactive | MBD2 DBD conf inactive
COc1ccc(OC)c2nc3c(C(=O)NCCN(C)C)cccc3nc12	UHRF1 binding 56, MBD2 DNA inh 53 | UHRF1 ctr MBD2 71 | MBD2 DBD conf 63
CN(C)CCN1CCN(C2CN(Cc3cn(Cc4ccccc4)nn3)S(=O)(=O)C2)CC1 (configuration not stated)	MBD2 DNA inh 15 | UHRF1 ctr MBD2 inactive | MBD2 DBD conf inactive
COc1ccc(N(C)S(=O)(=O)c2cccc(C(=O)OCC(=O)N(C)c3ccccc3)c2)cc1	MBD2 DNA inh 16 | UHRF1 ctr MBD2 inactive | MBD2 DBD conf inactive
Cc1ccc(Oc2nc(CN3CCOCC3)nc3sc4c(c23)CCC(C)C4)cc1 (configuration not stated)	MBD2 DNA inh 13.7 | UHRF1 ctr MBD2 inactive | MBD2 DBD conf inactive
CC(C)(Oc1ccc(F)cc1)C(=O)OCC(=O)c1ccc(S(C)(=O)=O)cc1	MBD2 DNA inh 36 | UHRF1 ctr MBD2 inactive | MBD2 DBD conf inactive
Cc1cc(C)cc(C(=O)OCCCN(C)C2CN(Cc3cn(Cc4ccc([N+](=O)[O-])cc4)nn3)S(=O)(=O)C2)c1 (configuration not stated)	none
CCOC(=O)N1CCN(C(=O)C[C@@H]2C[C@@]3(C(=O)OCC)CCCC=C3N(CCC3=CCCCC3)C2=O)CC1	MBD2 DNA inh 20.3 | UHRF1 ctr MBD2 inactive | MBD2 DBD conf inactive
COc1cc(-c2c(C(=O)c3ccccc3)[nH]c(N)c2C(N)=O)ccc1O	none
CC(C)C(C#CC1CC1)N(Cc1ccc2c(c1)OCO2)C(N)=NC(=O)/C=C/c1ccccc1 (configuration not stated)	none
Cn1nc([N+](=O)[O-])nc1Oc1ccccc1F	none
Cc1ccc(N(CN2CCCC2=O)C(=O)c2ccccc2)cc1	MBD2 DNA inh 17 | UHRF1 ctr MBD2 inactive | MBD2 DBD conf inactive
C#CCOCCOCCOCCNc1nc(N2CCN(C(=O)[C@H]([C@@H](C)CC)n3cc(CCC(=O)O)nn3)CC2)nc(N2CCN(C(=O)[C@H](CCCCN)n3cc(CCCC)nn3)CC2)n1	MBD2 DNA inh 25 | UHRF1 ctr MBD2 inactive | MBD2 DBD conf inactive
CCOc1cc(/C=N/n2cnnc2)ccc1OS(=O)(=O)c1ccc(C)cc1	MBD2 DNA inh 14.3 | UHRF1 ctr MBD2 inactive | MBD2 DBD conf inactive
Cc1cccc(CN2CCN(C3CN(Cc4cn(Cc5ccc(Cl)cc5)nn4)S(=O)(=O)C3)CC2)c1 (configuration not stated)	MBD2 DNA inh 13 | UHRF1 ctr MBD2 inactive | MBD2 DBD conf inactive
CC(=O)Nc1ccc(/C=C/COC(C)=O)cc1C	none
O=C(Nc1ccc(F)cc1)c1nsc(Cl)c1Cl	none
Cc1ccc(NC(=O)CN(C)C(=O)CNC(=O)c2sc3ccccc3c2Cl)cc1	MBD2 DNA inh 50 | UHRF1 ctr MBD2 inactive | MBD2 DBD conf inactive
CCN(CC(=O)Nc1c(F)cccc1F)C(=O)Cn1[nH]c(=O)c2ccccc2c1=O	none
